Assay results from PubChem BioAssay (Tox21).
Records with an inconclusive call do not appear. The source made the active and inactive calls. The call rests on the fitted dose curve; in most records, active means well fitted curve in the direction sought with a large enough effect in the repeat runs; inconclusive means weak or mixed curves; inactive means no such curve, though single readings can be large; an effect the other way counts as inactive or inconclusive.

Tests used:
[1] = A CellTox Green Cytotoxicity Assay to monitor cytotoxicity in HEK293 cells - 40 hour (AID 1224871); further: nearly all actives have a fitted effect of over 45% in size
How it was run: (§1)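 Fluorescence from a DNA-binding dye excluded by viable cells was measured repeatedly in the same HEK293 wells (600 cells/well) during continuous compound exposure at 37 C. Each assay gives one read point: 0, 8, 16, 24, 32 or 40 h.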

[2] = qHTS RealTime-Glo MT Cell Viability Assay in HEK293 cells - 16 hour (AID 1224872); further: top concentration of the series differs between compounds; nearly all actives have a fitted effect of over 50% in size
How it was run: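 Viability tracked continuously by luminescence as live cells reduce a prosubstrate for NanoLuc; HEK293 cells preincubated 5 h, compound-treated at 37 C, and read at 0, 8, 16, 24, 32 and 40 h.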

[3] = qHTS RealTime-Glo MT Cell Viability Assay in HepG2 cells - 8 hour (AID 1224873); further: nearly all actives have a fitted effect of over 55% in size
How it was run: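 HepG2 cells (600/well) mixed with RealTime-Glo MT reagent, settled 5 h at 37 C/5% CO2 before compound addition. Nonlytic NanoLuc luminescence from viable-cell prosubstrate reduction read repeatedly during 40 h treatment at 37 C.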

[4] = qHTS RealTime-Glo MT Cell Viability Assay in HEK293 cells - 40 hour (AID 1224874); conditions: RealTime-Glo luminescence; max response: active compounds read low; further: nearly all actives have a fitted effect of over 50% in size
How it was run: (§2)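 Luminescence, which tracks viable cell number through reduction of the prosubstrate to a NanoLuc substrate, was read over continuous 37 C culture. Cells (600/well) were premixed with reagent and rested 5 h before 23 nL of compound in DMSO was pinned.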

[5] = A CellTox Green Cytotoxicity Assay to monitor cytotoxicity in HEK293 cells - 24 hour (AID 1224875); further: series mostly up to about 77 µM; nearly all actives have a fitted effect of over 45% in size
How it was run: as §1

[6] = A CellTox Green Cytotoxicity Assay to monitor cytotoxicity in HepG2 cells - 16 hour (AID 1224876); further: nearly all actives have a fitted effect of over 45% in size
How it was run: (§3)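 Real-time cytotoxicity: fluorescence of a cell-impermeant cyanine dye binding DNA of dead HepG2 cells, measured repeatedly (0–40 h) during compound exposure at 37 C. Cells seeded 600/well with reagent, dosed after 5 h.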

[7] = qHTS RealTime-Glo MT Cell Viability Assay in HepG2 cells - 32 hour (AID 1224877); further: nearly all actives have a fitted effect of over 55% in size
How it was run: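 Viability was tracked continuously by NanoLuc luminescence from prosubstrate reduced by living HepG2 cells, at successive time points over 40 h of compound exposure. Cells with reagent were preincubated 5 h at 37 °C before compound addition.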

[8] = A CellTox Green Cytotoxicity Assay to monitor cytotoxicity in HepG2 cells - 24 hour (AID 1224878); further: nearly all actives have a fitted effect of over 45% in size
How it was run: as §3

[9] = A CellTox Green Cytotoxicity Assay to monitor cytotoxicity in HepG2 cells - 40 hour (AID 1224879); further: nearly all actives have a fitted effect of over 40% in size
How it was run: as §3

[10] = qHTS RealTime-Glo MT Cell Viability Assay in HEK293 cells - 0 hour (AID 1224880)
How it was run: as §2
On the % scale 0 is the no-effect control and ±100 the full control effect.

C1CCCNCCC1
inactive: Potency [1] | Potency [2] | Potency [3] | max response [4] -5.84% | Potency [5] | Potency [6] | Potency [7] | Potency [8] | Potency [9] | Potency [10]

CCCCCCCC#N
inactive: Potency [1] | Potency [2] | Potency [3] | max response [4] -4.16% | Potency [5] | Potency [6] | Potency [7] | Potency [8] | Potency [9]

Nc1ccccc1S(=O)(=O)c1ccccc1
inactive: Potency [1] | Potency [2] | Potency [3] | max response [4] -22.9% | Potency [5] | Potency [6] | Potency [7] | Potency [8] | Potency [9] | Potency [10]

CCC(C)(C)CC
inactive: Potency [1] | Potency [2] | Potency [3] | max response [4] -9.85% | Potency [5] | Potency [6] | Potency [7] | Potency [8] | Potency [9] | Potency [10]

CC1=CC[C@H](C(C)C)C=C1
inactive: Potency [1] | Potency [2] | Potency [3] | max response [4] -3.46% | Potency [5] | Potency [6] | Potency [7] | Potency [8] | Potency [9] | Potency [10]

Cc1cc(N)c2cc(NC(=O)Nc3ccc4nc(C)cc(N)c4c3)ccc2n1
inactive: Potency [1] | Potency [2] | Potency [3] | max response [4] -16.5% | Potency [5] | Potency [6] | Potency [7] | Potency [8] | Potency [9] | Potency [10]

CCOCC(O)COc1ccc(NC(=O)CC[S+](C)C)cc1 (configuration not stated)
inactive: Potency [1] | Potency [2] | Potency [3] | max response [4] 1.67% | Potency [5] | Potency [6] | Potency [7] | Potency [8] | Potency [9] | Potency [10]

O=C(O)c1ccccc1Cl
inactive: Potency [1] | Potency [2] | Potency [3] | max response [4] -1.6% | Potency [5] | Potency [6] | Potency [7] | Potency [8] | Potency [9] | Potency [10]

COc1cccc(N(C)C(=S)Oc2ccc3c(c2)CCCC3)n1
inactive: Potency [1] | Potency [2] | Potency [3] | max response [4] -20.4% | Potency [5] | Potency [6] | Potency [7] | Potency [8] | Potency [9]

C=C(C)C(=O)OCCOCC
inactive: Potency [1] | Potency [2] | Potency [3] | max response [4] 17.3% | Potency [5] | Potency [6] | Potency [7] | Potency [8] | Potency [9] | Potency [10]

COc1ccnc(CS(=O)c2nc3ccc(OC(F)F)cc3[nH]2)c1OC (configuration not stated)
inactive: Potency [1] | Potency [2] | Potency [3] | max response [4] -16.2% | Potency [5] | Potency [6] | Potency [7] | Potency [8] | Potency [9] | Potency [10]

CCCCOC(=O)CCCCCCCC(=O)OCCCC
inactive: Potency [1] | Potency [2] | Potency [3] | max response [4] 2.76% | Potency [5] | Potency [6] | Potency [7] | Potency [8] | Potency [9] | Potency [10]

Cc1[nH]c(C)c(Cl)c(=O)c1Cl
inactive: cytotoxicity increase [1] -3.34% [at 15.8 µM] | activity change, negative = cytotoxicity [2] -23.6% [at 15.8 µM] | viability change, negative = cytotoxic [3] 0.139% [at 15.8 µM] | max response [4] -19.8% | activity change [5] -5.28% [at 15.8 µM, active compounds read high] | cytotoxicity increase [6] -3.96% [at 15.8 µM] | activity change, negative = cytotoxic [7] 3.22% [at 15.8 µM] | cytotoxicity [8] -5.69% [at 15.8 µM] | cytotoxicity increase [9] -5.76% [at 15.8 µM]

NC(N)=NCCC[C@H](N)C(=O)O
inactive: cytotoxicity increase [1] -21.8% [at 6.97 µM] | activity change, negative = cytotoxicity [2] 5.7% [at 6.97 µM] | viability change, negative = cytotoxic [3] 1.03% [at 6.97 µM] | max response [4] 2.97% | activity change [5] -20.5% [at 6.97 µM, active compounds read high] | cytotoxicity increase [6] -5.32% [at 6.97 µM] | activity change, negative = cytotoxic [7] 2.81% [at 6.97 µM] | cytotoxicity [8] -6.35% [at 6.97 µM] | cytotoxicity increase [9] -3.66% [at 6.97 µM]

COc1ccc(C(=O)N2CCN(CC(=O)N3CCOCC3)CC2)cc1
inactive: Potency [1] | Potency [2] | Potency [3] | max response [4] 2.37% | Potency [5] | Potency [6] | Potency [7] | Potency [8] | Potency [9]

O=C(O)CC(=O)C(=O)O
inactive: Potency [1] | Potency [2] | Potency [3] | max response [4] -2.18% | Potency [5] | Potency [6] | Potency [7] | Potency [8] | Potency [9]

OC(C#CCN1CCCC1)(c1ccccc1)c1ccccc1
inactive: Potency [1] | Potency [2] | Potency [3] | max response [4] -8.96% | Potency [5] | Potency [6] | Potency [7] | Potency [8] | Potency [9] | Potency [10]

C[C@@H]1C[C@H]2O[C@@]3(O[C@@H]2C(C)(C)O)[C@H](O)[C@@]2(C)[C@@H]4CC[C@H]5C(C)(C)[C@@H](O[C@@H]6OC[C@@H](O)[C@H](O)[C@H]6O)CC[C@@]56C[C@@]46CC[C@]2(C)[C@@H]13
inactive: Potency [1] | Potency [2] | Potency [3] | max response [4] -15.4% | Potency [5] | Potency [6] | Potency [7] | Potency [8] | Potency [9]

CCCCC/C=C\C/C=C\CCCCCCCC(=O)NC(C)c1ccccc1 (configuration not stated)
inactive: Potency [1] | Potency [2] | Potency [3] | max response [4] -16.2% | Potency [5] | Potency [6] | Potency [7] | Potency [8] | Potency [9] | Potency [10]

CC1(c2ccccc2)OC(C(=O)O)=CC1=O (configuration not stated)
inactive: Potency [1] | Potency [2] | Potency [3] | max response [4] 2.42% | Potency [5] | Potency [6] | Potency [7] | Potency [8] | Potency [9] | Potency [10]

C/C(=C(\CCOP(=O)(O)O)SC(=O)c1ccccc1)N(C=O)Cc1cnc(C)nc1N
inactive: cytotoxicity increase [1] -7.37% [at 6.97 µM] | activity change, negative = cytotoxicity [2] 2.81% [at 6.97 µM] | viability change, negative = cytotoxic [3] 2.94% [at 6.97 µM] | max response [4] 6.16% | activity change [5] -4.36% [at 6.97 µM, active compounds read high] | cytotoxicity increase [6] 0.668% [at 6.97 µM] | activity change, negative = cytotoxic [7] 2.64% [at 6.97 µM] | cytotoxicity [8] -0.377% [at 6.97 µM] | cytotoxicity increase [9] -0.293% [at 6.97 µM]
